Assay results: ChEMBL document CHEMBL5724796, “Tm Shift (DSF) assay results for EUbOPEN Chemogenomics Library” (2024)

Experiments:
Conditions in all cases: Compound concentration 20.0 uM
[1] = target: Tyrosine-protein kinase ABL1 (Homo sapiens) (UniProt P00519)
[2] = target: Bromodomain-containing protein 4 (Homo sapiens) (UniProt O60885)
[3] = target: Cyclin-dependent kinase 2 (Homo sapiens) (UniProt P24941)
[4] = target: Casein kinase I isoform delta (Homo sapiens) (UniProt P48730)
[5] = target: Glycogen synthase kinase-3 beta (Homo sapiens) (UniProt P49841)
Glycogen synthase kinase-3 beta (Homo sapiens), sequence (P49841 whole entry, looked up): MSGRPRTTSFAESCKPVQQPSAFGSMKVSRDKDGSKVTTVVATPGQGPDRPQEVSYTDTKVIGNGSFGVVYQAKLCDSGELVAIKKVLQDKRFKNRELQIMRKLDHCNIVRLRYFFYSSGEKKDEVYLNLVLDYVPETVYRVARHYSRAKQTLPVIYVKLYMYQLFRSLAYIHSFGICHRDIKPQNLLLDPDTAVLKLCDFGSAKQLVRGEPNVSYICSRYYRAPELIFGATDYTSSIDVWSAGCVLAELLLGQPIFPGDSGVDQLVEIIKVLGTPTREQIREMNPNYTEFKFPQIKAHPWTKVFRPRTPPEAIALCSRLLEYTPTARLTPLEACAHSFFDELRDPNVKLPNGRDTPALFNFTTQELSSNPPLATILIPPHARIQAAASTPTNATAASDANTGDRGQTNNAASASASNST

[6] = target: Mitogen-activated protein kinase 1 (Homo sapiens) (UniProt P28482)
Mitogen-activated protein kinase 1 (Homo sapiens), sequence (P28482 whole entry): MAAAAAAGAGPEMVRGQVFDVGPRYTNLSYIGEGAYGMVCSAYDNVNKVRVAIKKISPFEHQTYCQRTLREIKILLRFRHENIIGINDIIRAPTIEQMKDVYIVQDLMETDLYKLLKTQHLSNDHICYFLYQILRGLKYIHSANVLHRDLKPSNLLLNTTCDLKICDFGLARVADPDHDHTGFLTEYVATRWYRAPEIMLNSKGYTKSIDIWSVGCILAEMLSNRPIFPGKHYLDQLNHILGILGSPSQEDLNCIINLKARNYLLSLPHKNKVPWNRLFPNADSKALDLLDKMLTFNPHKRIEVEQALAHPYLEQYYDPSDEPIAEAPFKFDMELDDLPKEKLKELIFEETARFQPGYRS

[7] = target: T1, Aurora kinase A (Homo sapiens) (UniProt O14965)
T1 sequence (whole entry): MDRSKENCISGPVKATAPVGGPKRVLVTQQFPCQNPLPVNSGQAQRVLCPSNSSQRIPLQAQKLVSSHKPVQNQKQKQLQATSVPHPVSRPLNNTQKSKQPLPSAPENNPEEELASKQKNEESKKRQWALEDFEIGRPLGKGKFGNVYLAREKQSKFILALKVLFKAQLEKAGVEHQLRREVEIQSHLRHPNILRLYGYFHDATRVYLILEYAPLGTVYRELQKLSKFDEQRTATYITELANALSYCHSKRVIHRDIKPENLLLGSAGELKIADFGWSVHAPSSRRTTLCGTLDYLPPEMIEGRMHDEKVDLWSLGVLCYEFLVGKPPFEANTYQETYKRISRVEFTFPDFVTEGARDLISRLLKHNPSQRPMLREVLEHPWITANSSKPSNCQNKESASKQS

[8] = target: T2, Transcription intermediary factor 1-alpha (Homo sapiens) (UniProt O15164)
T2 sequence (whole entry): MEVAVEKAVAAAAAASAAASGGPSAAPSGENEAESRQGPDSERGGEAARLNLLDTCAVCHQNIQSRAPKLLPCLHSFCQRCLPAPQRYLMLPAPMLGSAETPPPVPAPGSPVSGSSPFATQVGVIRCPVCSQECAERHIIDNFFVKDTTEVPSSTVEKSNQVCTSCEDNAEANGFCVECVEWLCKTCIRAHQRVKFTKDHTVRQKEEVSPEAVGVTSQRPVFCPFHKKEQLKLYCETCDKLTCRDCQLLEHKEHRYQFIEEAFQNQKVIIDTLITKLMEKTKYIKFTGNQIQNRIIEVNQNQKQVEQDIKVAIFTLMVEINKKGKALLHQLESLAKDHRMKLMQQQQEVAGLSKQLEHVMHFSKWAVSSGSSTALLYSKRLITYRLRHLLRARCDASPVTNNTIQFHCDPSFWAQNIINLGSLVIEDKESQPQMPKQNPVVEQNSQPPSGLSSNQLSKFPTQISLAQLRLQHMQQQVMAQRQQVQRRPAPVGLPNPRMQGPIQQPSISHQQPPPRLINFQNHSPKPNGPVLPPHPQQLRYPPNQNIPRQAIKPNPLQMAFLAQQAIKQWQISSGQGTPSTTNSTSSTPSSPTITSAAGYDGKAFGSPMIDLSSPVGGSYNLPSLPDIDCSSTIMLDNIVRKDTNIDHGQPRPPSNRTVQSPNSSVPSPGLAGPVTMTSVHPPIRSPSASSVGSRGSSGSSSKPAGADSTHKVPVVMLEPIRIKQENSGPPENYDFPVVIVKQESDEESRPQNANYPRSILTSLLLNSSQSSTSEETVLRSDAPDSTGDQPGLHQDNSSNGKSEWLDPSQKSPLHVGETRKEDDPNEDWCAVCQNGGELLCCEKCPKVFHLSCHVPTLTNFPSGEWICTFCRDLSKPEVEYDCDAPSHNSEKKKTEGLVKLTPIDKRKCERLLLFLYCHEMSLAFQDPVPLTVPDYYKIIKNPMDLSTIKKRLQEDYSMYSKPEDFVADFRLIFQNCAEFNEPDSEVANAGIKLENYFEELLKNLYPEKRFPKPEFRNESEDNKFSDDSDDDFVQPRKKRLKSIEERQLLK

Tyrosine-protein kinase ABL1 (Homo sapiens), sequence (P00519 whole entry): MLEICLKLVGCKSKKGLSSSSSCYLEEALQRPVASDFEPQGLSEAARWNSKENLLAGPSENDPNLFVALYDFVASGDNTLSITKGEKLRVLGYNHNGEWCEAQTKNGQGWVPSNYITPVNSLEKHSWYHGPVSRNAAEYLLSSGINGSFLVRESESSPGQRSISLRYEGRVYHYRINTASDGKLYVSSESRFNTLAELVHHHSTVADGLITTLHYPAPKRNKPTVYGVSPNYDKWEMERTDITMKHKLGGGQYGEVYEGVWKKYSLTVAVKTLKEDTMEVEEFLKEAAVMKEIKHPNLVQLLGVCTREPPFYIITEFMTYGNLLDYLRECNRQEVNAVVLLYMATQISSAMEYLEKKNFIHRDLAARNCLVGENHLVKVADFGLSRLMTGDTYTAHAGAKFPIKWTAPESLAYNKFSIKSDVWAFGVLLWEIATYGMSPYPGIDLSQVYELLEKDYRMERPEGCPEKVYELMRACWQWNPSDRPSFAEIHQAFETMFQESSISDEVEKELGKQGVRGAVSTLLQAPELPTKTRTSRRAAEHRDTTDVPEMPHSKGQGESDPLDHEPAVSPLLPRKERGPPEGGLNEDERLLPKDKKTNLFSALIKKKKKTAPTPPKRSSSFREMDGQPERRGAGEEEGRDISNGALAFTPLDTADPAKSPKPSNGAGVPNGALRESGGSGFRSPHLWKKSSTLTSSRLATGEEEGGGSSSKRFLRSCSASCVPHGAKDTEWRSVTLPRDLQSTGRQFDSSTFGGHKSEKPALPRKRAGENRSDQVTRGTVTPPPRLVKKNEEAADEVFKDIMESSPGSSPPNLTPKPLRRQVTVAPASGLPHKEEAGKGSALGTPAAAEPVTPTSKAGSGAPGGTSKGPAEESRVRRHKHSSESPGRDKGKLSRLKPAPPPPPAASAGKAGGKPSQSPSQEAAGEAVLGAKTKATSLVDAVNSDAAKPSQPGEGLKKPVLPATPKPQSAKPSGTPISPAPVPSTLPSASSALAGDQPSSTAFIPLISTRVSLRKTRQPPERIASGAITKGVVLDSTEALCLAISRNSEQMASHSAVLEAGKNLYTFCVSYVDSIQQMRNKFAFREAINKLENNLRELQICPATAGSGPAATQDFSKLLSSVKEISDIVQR
Casein kinase I isoform delta (Homo sapiens), sequence (P48730 whole entry, looked up, canonical isoform): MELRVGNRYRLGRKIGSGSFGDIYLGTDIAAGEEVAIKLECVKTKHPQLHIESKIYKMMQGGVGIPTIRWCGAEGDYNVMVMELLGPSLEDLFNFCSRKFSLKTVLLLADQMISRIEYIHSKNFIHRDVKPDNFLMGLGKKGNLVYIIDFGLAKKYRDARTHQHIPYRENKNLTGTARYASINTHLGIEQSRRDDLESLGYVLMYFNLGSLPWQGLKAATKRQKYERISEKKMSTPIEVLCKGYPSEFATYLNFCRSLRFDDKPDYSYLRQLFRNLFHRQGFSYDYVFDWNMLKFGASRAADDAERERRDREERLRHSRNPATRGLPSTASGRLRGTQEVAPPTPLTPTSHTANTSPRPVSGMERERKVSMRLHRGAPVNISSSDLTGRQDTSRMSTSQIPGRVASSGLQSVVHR

Structure (SMILES) | ΔTm [1] [°C] | ΔTm [2] [°C] | ΔTm [3] [°C] | ΔTm [4] [°C] | ΔTm [5] [°C] | ΔTm [6] [°C] | ΔTm [7] [°C] | ΔTm [8] [°C]
CCN1C(C)(C)CC(Oc2ccc(C(=O)Nc3ccc(NC(=O)Nc4cc(C(C)(C)C)on4)cc3)nc2)CC1(C)C | 1.14 | -1.48 | 0.38 | 0.21 | 0.25 | -3.48 | 0.68 | -0.32
Cc1cc(OCc2nnc(SC3CCCC3)n2-c2cccnc2)ccc1-c1ccc(S(C)(=O)=O)cc1 | -1.4 | -2.52 | 0.2 | -0.2 | -4.14 | 0 | -1.26 | 0.18
CNC(=O)Cn1cc(-c2ccc3c(c2)[C@H](F)C[C@]32NC(=O)N(CC(=O)N(Cc3ccc(F)cc3)[C@@H](C)C(F)(F)F)C2=O)cn1 | 0.95 | -4.22 | 1.31 | 0.73 | 1.28 | -6.46 | -1.03 | -1.4
CCC[C@H]1CNCc2c1[nH]c(=O)c(C#N)c2N1CCC2(CC1)CC2 | 0.01 | -1.65 | -0.06 | 0.15 | -0.31 | -0.08 | -0.93 | -1.34
COC(=O)C1=C(C(=O)OC)[C@@]2([C@@H](Cc3ccc(C)cc3)Nc3ccccc3)C=C[C@@H]1O2 | 0.44 | -0.64 | 0.54 | -0.66 | -1.68 | -0.27 | -2.34 | 1.28
FC(F)(F)Cn1cc(-c2ccncc2)c(-c2ccc(OCc3ccc4ccccc4n3)cc2)n1 | 1.54 | -3.29 | 0.14 | 1.23 | -1.19 | 0.65 | 0.56 | -0.98
Cc1ncsc1-c1ccc(CNC(=O)[C@@H]2C[C@@H](O)CN2C(=O)[C@@H](NC(=O)COCCOCCOc2ccc(-c3ccc4ncnc(Nc5ccc(OCc6cccc(F)c6)c(Cl)c5)c4c3)cc2)C(C)(C)C)cc1 | 2.92 | 5.48 | 5.97 | -3.34 | 9.57 | -2.89 | 7.09 | 10.8
Cn1c(=O)cc(N2CCC[C@@H](N)C2)n(Cc2ccccc2C#N)c1=O | 0.31 | 2.27 | 1.07 | -0.43 | 0.02 | 0.02 | -1.58 | 0.69
N#Cc1c(N)[nH]c2cc(/C=C/c3cccc(F)c3)ccc12 | 1.1 | 3.17 | 2.67 | -0.33 | -0.5 | 1.9 | 0.33 | 1.03
Nc1cc(F)ccc1NC(=O)c1ccc(CNC(=O)/C=C/c2cccnc2)cc1 | 0.72 | -1.97 | -0.55 | 0.17 | -1.09 | -3.81 | -0.25 | -1.2
CC(C)(C)OC(=O)Nc1ccc(-c2cc(C(=O)NCCCCCCC(=O)NO)no2)cc1 | -1.36 | 0 | -1.64 | -3.22 | 0 | 0 | -4.92 | -2.07
Cc1cc(Cl)cc(-c2c3sc(CN4C(=O)C5C(C4=O)C5(C)C)cc3nn2C)c1OC1CCNCC1 (configuration not stated) | 0.34 | -5.5 | 0.13 | -0.45 | -0.24 | -0.05 | -2.64 | -1.23
CC1(C)c2cccc(C(=O)NO)c2CN1c1cnc(C(F)(F)F)cn1 | 0.41 | -2.93 | -2.1 | 0.64 | 0 | 0 | -2.98 | -1.07
O=C(O)/C(S)=C/c1c[nH]c2ccc(F)cc12 | -1 | -4.6 | -0.97 | 0.7 | -0.98 | 0.11 | 0.25 | -2.02
CC(C)Oc1ccc2c(=O)[nH]c3sccc3c2c1 | 2.81 | -1.93 | 0.87 | 1.82 | 0.89 | 0.11 | -0.48 | -0.42
CC(C)(F)C[C@H](N[C@@H](c1ccc(-c2ccc(S(C)(=O)=O)cc2)cc1)C(F)(F)F)C(=O)NC1(C#N)CC1 | 0.21 | -2.13 | -0.11 | -0.06 | 0 | -1.51 | -0.27 | -1.8
Cn1c(=O)cc(N2CCC[C@@H](N)C2)n(Cc2cc(F)ccc2C#N)c1=O | 0.09 | -1.94 | 0.46 | -0.06 | -0.59 | 0.52 | -0.72 | 0.97
Cc1ncsc1-c1ccc(CNC(=O)[C@@H]2C[C@@H](O)CN2C(=O)[C@@H](NC(=O)COCCOCCOCCNC(=O)C[C@@H]2N=C(c3ccc(Cl)cc3)c3c(sc(C)c3C)-n3c(C)nnc32)C(C)(C)C)cc1 | 0.3 | 10 | -1.76 | 0.94 | 0 | 0 | 0 | 0
COc1ccc(-c2c(-c3ccc(C#N)c(F)c3)nc(N3CCC(N)CC3)n(C)c2=O)cc1F | 0.65 | -3.53 | 0 | 0 | -0.33 | 0.2 | -2.24 | -0.36
